In PubChem BioAssay (EPA / NIEHS):
Some structures have more than one record in an assay (separate samples or runs), and their calls can disagree. The source made the active and inactive calls. Rule for the calls: active = hit-call score of the fitted dose curve at least 0.9, where 1 is the maximum; inactive = score below 0.9.

Experiments:
[1] = read-out: Macrophage colony-stimulating factor (MCSF), CSF1 (gene 1435); assay: BSK_hDFCGF_MCSF: BioMAP Diversity Plus: hDFCGF Assay for Macrophage colony-stimulating factor (MCSF) Biomarker Activity (AID 2283060); details: primary human foreskin fibroblasts; actives raise or lower the signal
Procedure, shortened: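 ELISA read-out of M-CSF in human dermal foreskin fibroblast cultures, 24 h after chemical dosing; gain or loss of signal fitted bidirectionally relative to DMSO baseline.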

[2] = BSK_hDFCGF_SRB: Viability Assessment in the BioMAP Diversity Plus: hDFCGF Assay (AID 2283061); details: primary human foreskin fibroblasts;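 note: cells exposed to compound for 24 h before the read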
Procedure, shortened: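 Primary human foreskin fibroblasts; 24 h post-dose; fixed 10% TCA, stained 0.1% SRB, A560 read; total protein as overt cytotoxicity measure; curves fit bidirectionally vs DMSO control.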

[3] = read-out: TIMP metallopeptidase inhibitor 1 (TIMP1), TIMP1 (gene 7076); assay: BSK_hDFCGF_TIMP1: BioMAP Diversity Plus: hDFCGF Assay for TIMP metallopeptidase inhibitor 1 (TIMP1) Biomarker Activity (AID 2283062); details: primary human foreskin fibroblasts; actives raise or lower the signal
Procedure, shortened: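 ELISA readout of TIMP-1 from human dermal foreskin fibroblast cultures 24 h post-dosing. Curves were fitted in both directions against DMSO baseline, with SRB total-protein staining in parallel cultures as a cytotoxicity check.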

[4] = read-out: Monokine induced gamma interferon (MIG), CXCL9 (gene 4283); assay: BSK_hDFCGF_MIG: BioMAP Diversity Plus: hDFCGF Assay for Monokine induced gamma interferon (MIG) Biomarker Activity (AID 2283063); details: primary human foreskin fibroblasts; actives raise or lower the signal
Procedure, shortened: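 Fibroblasts (human foreskin, primary) dosed, 24 h, MIG by ELISA; fit bidirectional vs DMSO.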

[5] = read-out: Matrix Metallopeptidase 1 (MMP1), MMP1 (gene 4312); assay: BSK_hDFCGF_MMP1: BioMAP Diversity Plus: hDFCGF Assay for Matrix Metallopeptidase 1 (MMP1) Biomarker Activity (AID 2283064); details: primary human foreskin fibroblasts; actives raise or lower the signal
Procedure, shortened: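 ELISA read-out of MMP1 from human foreskin fibroblasts (primary skin cells), 24 h post-dose. Gain or loss of signal was fitted bidirectionally versus DMSO negative control; cytotoxicity was checked by SRB in parallel cultures.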

[6] = read-out: Vascular cell adhesion molecule 1 (VCAM1), VCAM1 (gene 7412); assay: BSK_hDFCGF_VCAM1: BioMAP Diversity Plus: hDFCGF Assay for Vascular cell adhesion molecule 1 (VCAM1) Biomarker Activity (AID 2283065); details: primary human foreskin fibroblasts; actives raise or lower the signal;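 for AC50: VCAM-1 protein level quantified by ELISA after 24 h chemical exposure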
Procedure, shortened: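 ELISA read-out of VCAM-1 on human skin fibroblasts, 24 h post-dose; gain or loss of signal fitted bidirectionally against DMSO baseline.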

[7] = read-out: Plasminogen activator inhibitor-1 (PAI1), SERPINE1 (gene 5054); assay: BSK_hDFCGF_PAI1: BioMAP Diversity Plus: hDFCGF Assay for Plasminogen activator inhibitor-1 (PAI1) Biomarker Activity (AID 2283066); details: primary human foreskin fibroblasts; actives raise or lower the signal
Procedure, shortened: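 PAI-1 levels in human dermal foreskin fibroblasts were quantified by ELISA 24 h after dosing, with gain or loss analysed against DMSO. Overt cytotoxicity was checked by sulforhodamine B total-protein staining in parallel cultures.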

[8] = read-out: Intercellular Adhesion Molecule 1 (ICAM1), ICAM1 (gene 3383); assay: BSK_KF3CT_ICAM1: BioMAP Diversity Plus: KF3CT Assay for Intercellular Adhesion Molecule 1 (ICAM1) Biomarker Activity (AID 2283067); details: primary human keratinocytes with fibroblasts; actives raise or lower the signal
Procedure, shortened: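 ELISA readout of ICAM-1; KF3CT human skin co-culture (keratinocytes + foreskin fibroblasts), 24 h post-dose; gain/loss fit vs DMSO baseline.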

[9] = read-out: Interferon-gamma inducible Protein 10 (IP10), CXCL10 (gene 3627); assay: BSK_KF3CT_IP10: BioMAP Diversity Plus: KF3CT Assay for Interferon-gamma inducible Protein 10 (IP10) Biomarker Activity (AID 2283068); details: primary human keratinocytes with fibroblasts; actives raise or lower the signal
Procedure, shortened: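 KF3CT co-culture (keratinocytes + foreskin fibroblasts), 24 h compound, IP-10 by ELISA; bidirectional fit vs DMSO baseline.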

[10] = BSK_KF3CT_SRB: Viability Assessment in the BioMAP Diversity Plus: KF3CT Assay (AID 2283069); details: primary human keratinocytes with fibroblasts;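 note: read 24 h after compound addition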
Procedure, shortened: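 SRB read-out at 560 nm (0.1% stain, TCA-fixed cells) gauges overt cytotoxicity in a human skin keratinocyte–fibroblast co-culture 24 h post-dosing. Signal change was fitted bidirectionally relative to DMSO control.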

Measured: AC50

CC1(C)C(=O)N(Cl)C(=O)N1Cl
inactive: all assays above

Cc1ccc(S(=O)(=O)NC(=O)NN2CCCCCC2)cc1
inactive: all assays above

CCCCCOC(C)=O
inactive: all assays above

CCn1nc(C)c2c1C(=O)NCC(c1ccc(O)cc1)=N2
active: [1] 3.97 µM | [7] 1.14 µM
inactive: all other assays above

CCCCCCCCCC
inactive: all assays above

Cc1nc(-c2ccccn2)ncc1C(=O)Nn1cc(C)c2cc(F)ccc21
inactive: all assays above

CC[C@H](C)C(=O)O[C@H]1C[C@H](O)C=C2C=C[C@H](C)[C@H](CC[C@@H](O)C[C@@H](O)CC(=O)O)[C@H]21
not listed: [4]
inactive: all other assays above

O=S1(=O)CCCO1
inactive: all assays above

OCCOCCOCCO
inactive: all assays above

CCCCCCOC(=O)CC(CC(=O)OCCCCCC)(OC(=O)CCC)C(=O)OCCCCCC
not listed: [4]
inactive: all other assays above

c1ccc2c(c1)-c1cccc3c1c-2cc1ccccc13
active: [5] 6.72 µM
inactive: all other assays above

S=P(N1CC1)(N1CC1)N1CC1
inactive: all assays above

O=C(O)c1cccc(C[C@@H]2COc3ccc(OCc4nc5cc(F)ccc5s4)cc3[C@@H]2O)c1
active: [1] 13.8 µM
inactive: all other assays above

CCCCCCCCCCCCCCO
active: [1] 24.9 µM | [2] 30.2 µM | [4] 10.8 µM | [6] 20 µM | [7] 27 µM
inactive: all other assays above

CC(C)CCCCCCOC(=O)C1CCCCC1C(=O)OCCCCCCC(C)C (stereo unspecified)
not listed: [4]
inactive: all other assays above

Cc1nccn1-c1ccc(Sc2cccc(C3(C(N)=O)CCOCC3)c2)cc1
active: [3] 2.1 µM | [5] 2.9 µM | [6] 3.25 µM
not listed: [4]
inactive: all other assays above

C[C@@H](Oc1ccc(CNC(=O)c2cccnc2Oc2ccc3c(c2)OCO3)c(F)c1)C(=O)O
not listed: [4]
inactive: all other assays above

CC(=O)c1ccccc1
not listed: [4]
inactive: all other assays above

CCCCC(CC)C(=O)OCCOCCOCCOC(=O)C(CC)CCCC (stereo unspecified)
active: [1] 10.7 µM
not listed: [4]
inactive: all other assays above

CCc1cccc(CC)c1N
not listed: [4]
inactive: all other assays above

CCCOc1ccc(S(=O)(=O)N2CCN(CC)CC2)cc1-c1nc2c(CC)n(Cc3ccccn3)nc2c(=O)[nH]1
inactive: all assays above

CCN(CC)C(=S)SSC(=S)N(CC)CC
active: [1] 1.76 µM | [2] 4.75 µM | [3] 2.03 µM | [5] 3.27 µM | [6] 1.56 µM | [7] 3.95 µM | [8] 13.5 µM | [9] 9.46 µM | [10] 9.96 µM

C[C@]12C=CC(=O)C=C1CC[C@H]1[C@@H]3C[C@@H](O)[C@](O)(C(=O)CO)[C@@]3(C)C[C@H](O)[C@@]12F
active: [1] 0.58 µM | [5] 0.148 µM
not listed: [4]
inactive: all other assays above

CCCCCCCCCCCCCCCCOS(=O)(=O)O
active: [1] 10.2 µM | [2] 13.7 µM | [3] 18.2 µM | [4] 13.1 µM | [5] 16.6 µM | [6] 5.95 µM | [7] 9.1 µM | [8] 14.9 µM | [9] 11.9 µM | [10] 15.8 µM

Cc1cccc(O)c1C
not listed: [4]
inactive: all other assays above

FC(F)(F)C(F)(F)C(F)(F)C(F)(F)C(F)(F)C(F)(F)I
inactive: [1] | [2] | [3] | [5] | [6] | [7] | [8] | [9] | [10]
active: [6] 48.3 µM

CCCCN1C(=O)[C@@H]([C@H](O)C2CCCCC2)NC(=O)C12CCN(Cc1ccc(Oc3ccc(C(=O)O)cc3)cc1)CC2
active: [2] 20 µM | [5] 7.18 µM | [6] 31 µM
not listed: [4]
inactive: all other assays above

C=CCc1cc(S(=O)(=O)c2ccc(O)c(CC=C)c2)ccc1O
active: [1] 27 µM | [2] 14.8 µM | [3] 26.4 µM | [5] 31 µM | [6] 15 µM | [7] 10.2 µM | [8] 23.7 µM | [9] 13.8 µM | [10] 26.5 µM

Cc1ncc([C@@H](CCCCCCc2ccc3c(n2)NCCC3)CC(=O)O)cn1
not listed: [4]
inactive: all other assays above

O=C(O)c1ccc2c(c1)nc(C(=O)NC1CCN(C3CC3)CC1)n2Cc1cc(-c2ccc(Cl)s2)on1
not listed: [4]
inactive: all other assays above

O=S(=O)(O)c1ccc(N=Nc2c(O)ccc3cc(S(=O)(=O)O)ccc23)cc1
not listed: [4]
inactive: all other assays above

CC(C)C(=O)Nc1ccc([N+](=O)[O-])c(C(F)(F)F)c1
not listed: [4]
inactive: all other assays above

NC(N)=O
not listed: [1] | [4]
inactive: all other assays above

Cn1c(=O)c2[nH]cnc2n(C)c1=O
not listed: [2] | [4]
inactive: all other assays above

NC(=O)NN=Cc1ccc([N+](=O)[O-])o1
not listed: [4]
inactive: all other assays above

CCCC(CCC)C(=O)O
not listed: [4]
inactive: all other assays above

CCOc1ccc2[nH]cc(C(=O)NCc3ccccc3)c(=O)c2n1
not listed: [4]
inactive: all other assays above

OCC(CO)(CO)CO
not listed: [4]
inactive: all other assays above

CC(C)CC(C)O (stereo unspecified)
not listed: [4]
inactive: all other assays above

NC(=O)N1c2ccccc2C=Cc2ccccc21
not listed: [4]
inactive: all other assays above

FC(F)=C(F)C(F)(F)C(F)(F)C(F)(F)C(F)(F)C(F)(F)C(F)(F)F
not listed: [4]
inactive: all other assays above

Nc1ccn([C@@H]2O[C@H](CO)[C@@H](O)[C@@H]2O)c(=O)n1
not listed: [4]
inactive: all other assays above

OC[C@H]1O[C@@](CO)(O[C@H]2O[C@H](CO)[C@@H](O)[C@H](O)[C@H]2O)[C@@H](O)[C@@H]1O
not listed: [4]
inactive: all other assays above

c1ccc2cc3ccccc3cc2c1
not listed: [4]
inactive: all other assays above

COc1cc(C(C)C)c2c(c1)S(=O)(=O)N(COc1cc(=O)n3cccc(OCCN4CCCCC4)c3n1)C2=O
inactive: [3] | [8] | [10]
active: [1] 3.29 µM | [2] 8.05 µM | [5] 1.3 µM | [6] 2.72 µM | [7] 6.38 µM | [9] 7.22 µM

CCOC(N)=O
not listed: [4]
inactive: all other assays above

O=c1[nH]cnc2c1ncn2[C@H]1CC[C@@H](CO)O1
not listed: [1] | [4]
inactive: all other assays above

FC(F)C(F)(F)COCC1CO1 (stereo unspecified)
not listed: [4]
inactive: all other assays above

NC(=O)N(O)[C@@H]1COc2cc(OCc3ccccc3)ccc21
not listed: [4]
inactive: all other assays above

C=CN1CCCC1=O
not listed: [4]
inactive: all other assays above

NNC(=O)c1ccncc1
not listed: [4] | [5]
inactive: all other assays above

CC(C)c1nnc2ccc(-c3ocnc3-c3cc(F)ccc3F)cn12
active: [5] 0.385 µM | [6] 0.148 µM
not listed: [4]
inactive: all other assays above

NCC(F)(F)C(F)(F)C(F)(F)C(F)(F)F
not listed: [4]
inactive: all other assays above

OCc1c[nH]c2ccccc12
active: [5] 0.655 µM | [6] 3.97 µM | [7] 4.75 µM
not listed: [4]
inactive: all other assays above

OCCC(F)(F)C(F)(F)C(F)(F)C(F)(F)F
not listed: [4]
inactive: all other assays above
